HT1080 IDH1KD tx: qHTS for induction of synthetic lethality in tumor cells producing 2HG: qHTS for the HT-1080-IDH1KD cell line | HT-1080 IDH1 knockdown viability, ATP luminescence, 48 h | 360,000 tested, 2% active | Potency, µM (doses to about 46.1 µM), actives largely listed as cytotoxic
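Knockdown cells (IDH1KD HT-1080) received compounds 2 h after plating at 750 cells/well and were kept 48 h at 37 °C in 5% FBS RPMI. A CellTiter-Glo luminescence read gave % activity for curve fitting.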
TDP1 cell noCPT: qHTS for Inhibitors of human tyrosyl-DNA phosphodiesterase 1 (TDP1): qHTS in cells in absence of CPT. DT40 Tdp1-/- hTDP1 cells, no CPT, ATP luminescence, 48 h. Potency, µM (doses to about 46.2 µM), actives largely listed as inhibitors. 420,000 tested, 15% active. AID 686978, 2013; further: nearly all actives have a fitted effect of over 55% in size
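Readout: luminescence from CellTiter-Glo after 30 min in the dark at RT. Cells: DT40 Tdp1-/- with stable hTDP1, 400/well. Exposure: compounds alone, ≥48 hr, 37 °C.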
DT40 TDP1 CPT: qHTS for Inhibitors of human tyrosyl-DNA phosphodiesterase 1 (TDP1): qHTS in cells in presence of CPT; 420,000 tested, 12% active; chicken DT40 Tdp1-/-;hTDP1 cells + 20 nM CPT, ATP luminescence, 48 h; Potency, µM (doses to about 46.2 µM), usual class: inhibitors; further: nearly all actives have a fitted effect of over 55% in size
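Chicken DT40 Tdp1-/- cells complemented with human TDP1, 400 cells/well, exposed to compounds plus 20 nM camptothecin for at least 48 h at 37 C; viability read as ATP content by CellTiter-Glo luminescence.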
IL1B secr inh: qHTS for Inhibitors of Inflammasome Signaling: IL-1-beta AlphaLISA Primary Screen; THP-1 LPS/ATP IL-1B secretion, AlphaLISA, 16 h; hits give low values; activity change, % at 57.5 µM; 360,000 tested, 4.7% active; AID 743279, 2014; in the data active means activity change below about -50%; inconclusive means mostly about -30% to -49%
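Secreted IL-1B measured by AlphaLISA bead assay after 16 h compound exposure of THP-1 cells; compounds (final up to 57.5 uM) added 1 h before LPS (250 ng/mL) and ATP (1.25 mM) stimulation; lower signal means less secretion.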
HT1080NT lethal: qHTS for induction of synthetic lethality in tumor cells producing 2HG: qHTS for the HT-1080-NT fibrosarcoma cell line. HT-1080-NT fibrosarcoma viability, CellTiter-Glo ATP luminescence, 48 h. 360,000 tested, 1.6% active. AID 686970, 2013. Potency, µM (doses to about 46.1 µM), hits mostly cytotoxic;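 further: NT is the 2HG producing partner of a matched IDH1 knockdown line; nearly all actives have a fitted effect of over 55% in size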
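Read-out is CellTiter-Glo luminescence after 10 minutes at room temperature, following 48 hours' compound treatment of HT-1080-NT cells (750 cells/well, RPMI, 5% FBS, 37 degrees C).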
A number is an active result; - = inactive; ? = inconclusive; . = not tested or not shown. An excerpt weighted towards active compounds, which were near 19% of everything screened. Unless noted, the call rests on the fitted dose curve; in most records, active means well fitted curve in the direction sought with a large enough effect; inconclusive means small, poorly fitted or top-dose-only effect, or another doubt; inactive means no such curve, though single readings can be large; an effect the other way counts as inactive or inconclusive.

SMILES	HT1080 IDH1KD tx	TDP1 cell noCPT	DT40 TDP1 CPT	IL1B secr inh	HT1080NT lethal
CC(C)N=C1NN=C(c2ccc(Cl)c(Cl)c2)CS1	-	?	?	-73.8	-
CC(C)NC(=O)NC(=O)CSc1nnc(COc2ccccc2F)n1C(C)C1CC2CCC1C2 (centres undefined)	?	10µM	10µM	-52	?
O=C1/C(=C/c2ccc(O)c([N+](=O)[O-])c2)SC(=S)N1Cc1ccccc1	-	18.4µM	?	-	23.1µM
CCC1Oc2ccccc2N(CC(=O)NCCC2=CCCCC2)C1=O (centres undefined)	-	25.9µM	16.4µM	-	-
CC12CCC(C(=O)N3CCN(C(c4ccccc4)c4ccccc4)CC3)(OC1=O)C2(C)C (centres undefined)	-	18.4µM	?	-	-
N#CCCn1c(=O)c(-c2cccs2)nc2cnc(Oc3cccc(Cl)c3)nc21	.	?	-	.	.
CC(C)c1ccc(Nc2cc(C(=O)NCCCN(C)Cc3ccccc3)c3ccccc3n2)cc1	.	?	9.2µM	.	.
CC(=O)c1cc(CN2CCN(Cc3ccc(C)cc3)C(CCO)C2)cs1 (centres undefined)	-	?	-	-	-
CN(CC(=O)Nc1ccc(Cl)c(C(F)(F)F)c1)CC(=O)NC1CCCCC1	-	?	16µM	-	-
CCOC(=O)c1c(-c2ccccc2)csc1NC(=O)c1ccc(S(=O)(=O)N2CC(C)OC(C)C2)cc1 (centres undefined)	-	?	-	-	-
Cc1ccc(Nc2nc(-c3ccc(S(=O)(=O)N4CCOCC4)cc3)cs2)cc1	?	?	?	-	?
CCOc1ccc2nc(N3C(=O)CNC3=S)sc2c1	-	6.5µM	16µM	-97	-
COc1ccc(OC)c(/C=N/NC(=O)CCCC(=O)Nc2cccc(Br)c2)c1	-	-	-	-	-
CC(NS(=O)(=O)c1ccccc1[N+](=O)[O-])c1ccccn1 (centres undefined)	.	?	-	.	.
CCCOc1ccc(F)cc1-c1cc(C(=O)Nc2ccc(C(C)C)cc2)[nH]n1	23µM	26µM	?	-	?
CC(=O)N/C(=C/c1ccccc1)c1ccncc1	.	11µM	7.9µM	.	.
CCN(CC)S(=O)(=O)c1ccc(-c2nnc(SCC(=O)N3c4ccccc4CC3C)n2CC)cc1 (centres undefined)	-	21µM	15µM	-	-
Cc1ccc2cc(CN(C(=O)c3cccc(Cl)c3)c3ccccc3)c(=O)[nH]c2c1	.	18µM	12µM	.	.
C=C(C)c1cccc(C(C)(C)NC(=O)NC2CCN(Cc3ccccc3)CC2)c1	-	18µM	?	-	-
OC(COc1ccc2cc(Br)ccc2c1)CN1CCN(c2ccccn2)CC1 (centres undefined)	-	?	?	-	-
COC(=O)c1ccc2c(c1)N(Cc1ccc(F)cc1)C(=O)c1ccccc1S2	.	-	-	.	.
O=C(O)/C=C/c1cn(-c2ccccc2)nc1-c1cc2ccccc2oc1=O	-	-	-	-	-
CCCCCn1c(SCC#N)nc2cc(C(=O)NCC3CCCO3)ccc2c1=O (centres undefined)	-	23.1µM	?	-	-
Cc1cc(Cl)cc(C)c1OCCCCCn1ccnc1	-	?	18µM	-91	-
C=CCc1c(C)nc(-c2ccccc2)nc1N/N=C(\C)c1ccccc1	-	-	?	-	-
SMILES	HT1080 IDH1KD tx	TDP1 cell noCPT	DT40 TDP1 CPT	IL1B secr inh	HT1080NT lethal
COc1ccc(NC(=O)CSc2nc3scc(C)c3c(=O)[nH]2)cc1	-	-	-	-	-
Cc1ccc(C)c(Cn2c(C3CC(=O)N(c4ccccc4C)C3)nc3ccccc32)c1 (centres undefined)	.	21µM	23µM	.	.
CCC(=O)N1CCC2(CC1)Oc1ccc(F)cc1C(=O)C21CC(c2ccc(Cl)cc2)=NO1 (centres undefined)	-	25.9µM	?	?	-
COc1ccccc1NC(=O)CCS(=O)(=O)c1cc2c3c(c1)CCN3C(=O)CC2	.	-	?	.	.
Cc1ccc(NC(=O)c2cc(=O)[nH]c3ccccc23)cc1	-	-	-	-	-
CCOc1ccc(CCN2C(=S)N([C@@H](CC(C)C)CN3CCCC3CN3C(=S)NC[C@@H]3CC(C)C)C[C@@H]2Cc2ccc(O)cc2)cc1 (some centres undefined)	-	?	18µM	?	-
CCOC(=O)c1cnc2ccccc2c1Nc1cccc(C(=O)O)c1	-	-	-	-	-

Bioassay records from PubChem BioAssay.
